Shown is part of a subset that was picked to be rich in hits.
AmpC no deterg: blocks E. coli AmpC beta-lactamase in detergent-free assay. P00811. AmpC nitrocefin hydrolysis, absorbance 480 nm, 0.0001% Triton. Potency, µM (titrated, usually from 57.1 µM), for inactives: at the highest dose activity change, negative = inhibition, actives largely listed as inhibitors. 330,000 tested, 0.52% active;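 further: potency means the concentration at half of the fitted maximal effect; plate controls were no compound for no effect and no enzyme for full effect; nearly all actives have a fitted effect of over 20% in size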
Target sequence (P00811 whole entry, looked up): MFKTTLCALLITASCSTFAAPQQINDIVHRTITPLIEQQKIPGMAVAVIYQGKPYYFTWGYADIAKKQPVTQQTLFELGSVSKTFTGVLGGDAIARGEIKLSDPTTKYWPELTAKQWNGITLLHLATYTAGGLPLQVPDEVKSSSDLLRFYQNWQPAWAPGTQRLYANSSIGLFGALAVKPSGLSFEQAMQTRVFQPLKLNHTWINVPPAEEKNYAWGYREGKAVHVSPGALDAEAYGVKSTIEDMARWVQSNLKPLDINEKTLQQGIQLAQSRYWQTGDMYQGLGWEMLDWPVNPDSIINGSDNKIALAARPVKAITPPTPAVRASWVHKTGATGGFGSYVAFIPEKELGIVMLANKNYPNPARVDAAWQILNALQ
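20 mM phosphate pH 7.0 + 0.01% (detergent screen) or 0.0001% Triton X-100; 5.3 nM AmpC reagent; cpd preinc 15 min RT; nitrocefin (800 uM stock) to start; A480 q20 s × 4 min; Activity was normalised to no-enzyme and no-compound control wells.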
AmpC inh detg: blocks E. coli AmpC beta-lactamase in detergent assay; Potency, µM (top dose mostly 114 µM), inactives show at the top dose activity change, negative = inhibition, usual class: inhibitors; AID 485294; AmpC hydrolysis of nitrocefin, absorbance 480 nm, 0.01% Triton; P00811; 370,000 tested, 0.041% active;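 further: potency means the concentration at half of the fitted maximal effect; 0% = no-compound wells and -100% = no-enzyme wells; nearly all actives have a fitted effect of over 25% in size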
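AmpC (5.3 nM in the dispensed reagent) in 20 mM phosphate pH 7.0 with 0.01% (detergent screen) or 0.0001% Triton X-100 was preincubated with compounds for 15 min at room temperature. Nitrocefin was then added from an 800 uM solution, and hydrolysis was followed at 480 nm.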
Shiga toxin inh: inhibitors of Shiga toxin in Vero cells; Vero cells, Shiga toxin protein synthesis inhibition reporter; inhibition, % at 38.7 µM; 290,000 tested, 9.2% active; in the data active means inhibition mostly above about 28%, no sharp cut-off; inactive means mostly below about 43%; further: 0% is about no effect
CHX counter: affects cycloheximide protein synthesis inhibition readout, counter-screen. 300,000 tested, 12% active. cell reporter, cycloheximide protein synthesis inhibition counterscreen. max response, %; in the data active means max response mostly above about 13%, no sharp cut-off; inactive means mostly below about 14%; further: read at 38.3 µM for the half of the compounds with a filed dose; 0% is about no effect
SARS PLpro yeast-1: inhibitors of SARS-CoV papain-like protease in yeast; S. cerevisiae expressing SARS-CoV PLpro, growth rescue; 330,000 tested, 0.19% active; Potency, µM (highest dose often 32.9 µM), for the others: at the highest dose activity, positive = growth rescue, hits mostly activators; calls by dose curve; further: potency means the concentration at half of the fitted maximal effect; 0% is about no effect; nearly all actives have a fitted effect of over 55% in size
AMA1-RON2 inh: AMA1-RON2 (P. falciparum) interaction inhibition. AID 720542. 360,000 tested, 0.2% active. Potency, µM (titrated, usually from 58.2 µM), without a hit: top-dose activity change, negative = inhibition, actives largely listed as inhibitors. AlphaScreen AMA1-biotinylated RON2 peptide binding;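 further: potency means the concentration at half of the fitted maximal effect; 0% = vehicle wells and -100% = peptide control; nearly all actives have a fitted effect of over 45% in size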
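AMA1 (3D7) with his tag at 25 nM final met compounds first, then biotinylated RON2 peptide at 25 nM; detection used donor plus acceptor beads, 10 µg/mL apiece, read by AlphaScreen after 30 min at room temperature.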
SARS PLpro yeast-2: Validates SARS-CoV PLpro inhibitor hits in yeast; yeast expressing SARS-CoV PLpro, growth phenotype rescue; 1,000 tested, 19% active; shares compounds with SARS PLpro yeast-1; AID 652038; calls only; call rule not given here
* hit, by the source's call; i = inactive; ? = inconclusive; · = not tested or not shown; + = active, no number; [ ] = remark or other dose. Unless noted, the call rests on the fitted dose curve; in most records, active means well fitted curve in the direction sought with a large enough effect; inconclusive means small, poorly fitted or top-dose-only effect, or another doubt; inactive means no such curve, though single readings can be large; an effect the other way counts as inactive or inconclusive.

SMILES	AmpC no deterg	AmpC inh detg	Shiga toxin inh	CHX counter	SARS PLpro yeast-1	AMA1-RON2 inh	SARS PLpro yeast-2
CCc1nnc(NC(=O)c2cnccn2)s1	-16%	8%	23	17	?	209%	i
COc1ccc(NC(=O)N(C)C[C@H]2Oc3c(NC(=O)C4CC4)cccc3C(=O)N([C@H](C)CO)C[C@@H]2C)cc1	-12%	·	·	·	?	-3%	i
CCCCNC(=O)CCCCCNS(=O)(=O)c1ccc(OC)cc1	0%	-6%	-1	-2	?	4%	i
CCC(=O)NC(c1ccccc1OC)c1ccc2cccnc2c1O (stereo not given)	-17%	?	19	9	?	-69%	+
COC(=O)Nc1ccc(S(=O)(=O)Nc2ccc(O)cc2)cc1	-17%	-2%	-4	-5	?	11%	i
Oc1c(C(Nc2cccc(C(F)(F)F)c2)c2cccnc2)ccc2cccnc12 (stereo not given)	-18%	-3%	-5	-2	?	-34%	i
CC(C)n1c(O)c(N=NC(=O)CNC(=O)CCc2ccccc2)c2ccccc21	-7%	-2%	17	4	0%	-25%	·
C=CCOc1ccc(/C=N/NC(=O)CN2CCCCC2)cc1OC	-19%	?	-8	1	13%	10%	·
O=C(COc1ccc(F)c(Cl)c1)N1CCN(c2ccccn2)CC1	1%	2%	7	-4	?	-3%	i
COCCC(=O)Nc1ccc2c(c1)CN(C(=O)CCSC)CC2	-4%	7%	2	-2	-1%	-9%	·
CC(CC(=O)Nc1ccc(F)c([N+](=O)[O-])c1)c1ccccc1 (stereo not given)	-21%	?	9	-2	?	-8%	i
O=C(Nc1ccccc1)Nc1nnc([C@H]2C[C@H](O)[C@@H](CO)O2)s1	·	·	·	·	·	10%	·
CCOC(=O)c1cnc(N2CCN(c3cccc(C)c3C)CC2)c2ccccc12	·	13%	·	·	·	·	·
CC(=O)NC(c1cccc([N+](=O)[O-])c1)c1ccc2cccnc2c1O (stereo not given)	17%	0%	2	-1	1.1µM*	-86%	i
NC(=O)c1ccc(NC(=O)CSC(=O)c2ccccc2)cc1	-35%	·	·	·	0%	-13%	·
NC(=O)c1ccc(NC(=O)COC(=O)/C=C/c2cn(-c3ccccc3)nc2-c2cccnc2)cc1	-38%	-2%	-10	-3	?	-3%	i
Cc1cc(/C=N/n2c(COc3ccccc3)nc3ccccc3c2=O)c(O)c([N+](=O)[O-])c1	20µM*	?	51	6	2.5µM*	?	+
CCCCC(=O)NC(c1ccccc1)c1ccc2cccnc2c1O (stereo not given)	-33%	-20%	-6	-1	4.5µM*	-26%	i
COc1cccc(C(=O)NC(=S)NCc2ccco2)c1	-1%	-5%	40*	23*	?	-4%	+
Cn1c(=O)c2c(nc(SCc3nc(N)nc(N4CCCCC4)n3)n2C)n(C)c1=O	-6%	?	-18	-6	?	-10%	i
Cc1ccc(NC(=S)Nc2ccc3cn[nH]c3c2)cc1C	-18%	-13%	-3	10	2.5µM*	-2%	?
CC1CCN(c2c([N+](=O)[O-])nn(-c3ccc4c(c3)OCCO4)[n+]2[O-])CC1	0%	2%	162*	61*	4µM*	-18%	i
CN(C(=O)c1ccc(NC(=O)C2CCCN(C(=O)OC(C)(C)C)C2)cc1)C1CCCC1 (stereo not given)	176%	·	·	·	?	-5%	i
CCN(CC)S(=O)(=O)c1cccc(C(=O)N/N=C/c2ccc(O)c(O)c2O)c1	20µM*	-9%	4	-3	5µM*	-6%[11.6 µM]	+
Nc1c(Cl)ncnc1N/N=C/c1ccc2ccccc2n1	-19%	4%	121*	69*	·	-12%	i
SMILES	AmpC no deterg	AmpC inh detg	Shiga toxin inh	CHX counter	SARS PLpro yeast-1	AMA1-RON2 inh	SARS PLpro yeast-2
Cc1cc(Cl)ccc1NC(=O)NC1CCN(S(=O)(=O)c2ccc(F)cc2)CC1	-26%	4%	2	-5	?	-17%	?
Cc1ccc(CNC(=O)c2cn(C3CCCCC3)c(=O)c3c2c2ccccc2n3C)o1	-28%	-9%	-4	-2	?	8%	+
CCN(CC)S(=O)(=O)c1cccc(C(=O)N/N=C(\C)c2ccc(O)cc2O)c1	-58%	2%	17	7	3.5µM*	-11%	i
CCOc1ccc(-c2nnc3ccc(SCC(=O)Nc4nc5ccccc5s4)nn23)cc1	125%	?	-12	5	?	-18%	i
Cc1cccc(NC(=O)Cn2cnc3c(oc4nc5c(cc43)COC(C)(C)C5)c2=O)c1	-6%	-2%	25	13	13µM*	-2%	i
COc1cc(CNCC(C)C)c(Br)cc1OCC(=O)NCc1ccccc1	4%	0%	-12	-3	?	4%	i
CCNc1nc(NCC)nc(N/N=C/c2ccc(O)c(O)c2)n1	-43%	-4%	-14	2	11µM*	65%	i
O=C(NN1C(=O)/C(=C/c2ccc(O)c(O)c2)SC1=S)c1ccccc1	-40%	-10%	-9	-3	?	?	i
Cc1cccc(C(CC(=O)NCc2ccco2)c2ccccc2)c1O (stereo not given)	-50%	3%	-9	-1	2%	-3%	·
NC(=O)c1ccc(Oc2ccc(Cl)c3ccccc23)c([N+](=O)[O-])c1	-41%	0%	-5	-2	4.5µM*	12%[11.6 µM]	?
COC(=O)c1c(NS(=O)(=O)c2ccc(C)cc2)sc2c1CCC(C)C2 (stereo not given)	-20%	?	-4	-3	?	-7%	+
CCOC(=O)c1sc(NC(=O)c2ccco2)nc1-c1ccccc1	-11%	?	18	-2	0%	26%	·
O=C(NC(=S)Nc1cccc2cc(O)ccc12)c1ccco1	-39%	10%	33	13	3%	17%	·
CCOc1ccc(S(=O)(=O)N/N=C2/CCCC(=O)C2)cc1	-12%	-12%	-3	-3	6%	22%	·
Oc1c(CN2CCOCC2)cc(COCc2ccccc2)c2cccnc12	31%	-6%	26	28*	·	?	+

Screening data (PubChem)
